# This is one part of a sample in which hits are shown more often than they occur.
# RmlC RmlD mix: mixture blocks RmlC and RmlD coupled enzyme activity; RmlC/RmlD coupled enzyme inhibition, 384-well mixture HTS; AID 1532; 110,000 tested, 0.39% active; inhibition, % at 5.5 µM; in the data active means inhibition above about 30%, passing the limit was not always enough; inconclusive means no clear call, values can overlap the other calls
# HIV RNase H inh-1: blocks HIV-1 RNase H cleavage of RNA/DNA duplex | AID 565 | RT-RNase H RNA/DNA duplex cleavage, fluorescence | P04585 | inhibition, % at 10 µM | 65,000 tested, 1.9% active; in the data active means inhibition above about 50%
# HIV RNase H inh-2: confirmation of HIV-1 reverse transcriptase RNase H inhibitors; shares compounds with HIV RNase H inh-1; Recombinant RT RNase H, fluorescent RNA/DNA duplex cleavage; inhibition, % at 10 µM; 1,000 tested, 39% active; AID 651; in the data active means inhibition above about 48%; inconclusive means no clear call, values can overlap the other calls
# Active calls of the source: *; ? = inconclusive; . = no result shown.
SMILES,RmlC RmlD mix,HIV RNase H inh-1,HIV RNase H inh-2
CCOc1cc(-c2nc3ccccn3c2NCC2CCCO2)ccc1O (centres undefined),14,-8,.
O=C(NC1CCCCC1)C1CCCN1S(=O)(=O)c1cccc2nsnc12 (centres undefined),5,-1,.
Cc1ccc(C2CC(=O)NC(SCCC(C)C)=C2C#N)cc1 (centres undefined),3,65*,10
COc1cc(C2C(C#N)=C(N)Oc3cc(C)n(CCc4ccccc4)c(=O)c32)cc2c1OCO2 (centres undefined),-10,77*,28
N#Cc1ccc(OCc2nnc(SCC(=O)N3CCCc4ccccc43)n2-c2ccccc2)cc1,3,88*,49
c1ccc(-c2cc(-c3nn4c(-c5ccco5)nnc4s3)c3ccccc3n2)cc1,-4,75*,26
O=C(CN1C(=O)COc2ccccc21)N(Cc1ccccc1)Cc1ccccn1,-7,84*,39
COc1ccc(NC(=O)CSc2nc3sc(C)c(C)c3c(=O)n2Cc2ccco2)cc1,6,-15,.
CCOC(=O)c1ccc2c(c1)NC(=O)C(N1CCN(c3ccc(OC)cc3)CC1)S2 (centres undefined),7,85*,-5
C=CCn1c(=O)c(C(=O)Nc2cccnc2)c(O)c2ccccc21,7,.,.
CCOc1ccccc1N1CSC2=C(C#N)C(c3c(OC)ccc4ccccc34)CC(=O)N2C1 (centres undefined),-3,73*,64*
C#Cc1ccc2c(c1)COc1c3ccccc3nn1-2,4,.,.
COC(=O)CSC1=NS(=O)(=O)c2ccccc21,-4,66*,-2
COc1cc(-c2nn3c(Cc4ccccc4)nnc3s2)cc(OC)c1OC,15,91*,80*
CNC(=O)c1cc2c(=O)n3cc(C)ccc3nc2n(Cc2ccco2)c1=N,.,-17,.
COc1ccc(OC)c(NC(=O)CSc2nnc(N)s2)c1,10,1,.
CC(C)(C)c1ccc(-c2nnc3sc(-c4ccncc4)nn23)cc1,-3,95*,58*
O=C(NCc1ccco1)c1cc(-c2ccccc2)nc2ccccc12,-14,.,.
COc1ccc(CNc2nc(NCc3ccc(OC)c(OC)c3)n(C(=O)c3cccs3)n2)cc1OC,-7,.,.
CCN1CCN(Cc2c(O)c(Cl)cc3c(C)cc(=O)oc23)CC1,?,1,.
COc1ccccc1CNC(=O)CCS(=O)(=O)c1cccc2nonc12,-7,.,.
CCOC(=O)Cn1c(=O)oc2cc(S(=O)(=O)Nc3cc(OCC)ccc3OCC)ccc21,-6,2,.
O=C(Nc1ccc2oc(-c3ccccc3Cl)nc2c1)c1ncn[nH]1,-9,-11,.
O=C(c1ccc(=O)oc1)N1CCOCC1,.,2,.
CCCn1cnc2c1c(=O)n(CCCCC(C)=O)c(=O)n2C,-61,.,.
SMILES,RmlC RmlD mix,HIV RNase H inh-1,HIV RNase H inh-2
Cc1n[nH]c(C)c1S(=O)(=O)N(CC(=O)N1CCc2ccccc21)c1ccc(C(C)C)cc1,2,51*,.
CC1(C)Cc2c(c(N3CCOCC3)nc3sc(C(=O)N4CCCCC4)c(N)c23)CO1,-40,72*,41
CC(C)(C)OC(=O)NC(CCCCNC=O)C(=O)O (centres undefined),1,-9,.
Cc1cccc(Nc2n[nH]c(=S)s2)c1C,8,77*,85*
CCOc1cc(C2C(C#N)=C(N)SC(N)=C2C#N)ccc1OCCN1CCOCC1,-4,87*,85*
Cc1c(Cc2ccccc2)c(=O)oc2cc(OC(=O)c3ccccc3)ccc12,-13,.,.
C=CCNc1cc(C)oc(=O)c1C(=O)CCC,4,.,.
CNc1nc(C)c(C(=O)OCc2ccccc2)s1,9,-28,.
COC(=O)[C@@H]1C[C@@]2(O)[C@@H](O)[C@@H](O)[C@@H](O)C[C@H]2N1CC(c1ccccc1)c1ccccc1,5,.,.
CCn1nnc(NC(=O)c2cccc(-c3cc4ccccc4oc3=O)c2)n1,56,0,.
CCc1c(C)c2cc(Cl)c(O)c(CN3CCCCC3)c2oc1=O,114,-7,.
CN(C)S(=O)(=O)c1cccc(C(=O)NCc2cccs2)c1,-14,.,.
CCO[C@@H]1OC(C(=O)N2CCN(Cc3ccc4c(c3)OCO4)CC2)=C[C@H](C2CC2)[C@H]1CCCO,5,.,.
COc1ccc([C@H]2C=C3CN(C(=O)OC(C)(C)C)S(=O)(=O)[C@H]3C[C@H]2OC(=O)c2cccs2)cc1,7,.,.
O=C(CSc1ccc2nnc(-c3ccncc3)n2n1)N1CCc2ccccc21,.,-16,.
Cc1cccc(N2CCN(S(=O)(=O)c3ccc4c(c3)n(C)c(=O)c(=O)n4C)CC2C)c1 (centres undefined),3,57*,?
CC(C)c1ccc2oc(-c3ccc(NC(=O)c4ncn[nH]4)cc3)nc2c1,11,74*,58*
Cc1nc(Nc2ncc3c(n2)CCCC3=O)nc2ccccc12,.,-6,.
Oc1ccc2c(c1)C1CCCC1(N1CCOCC1)O2 (centres undefined),9,68*,33
Cc1c(O)ccc2c3c(c(=O)oc12)CCCC3,70,-26,.
C[C@H]1[C@@H](OC(=O)CCC(=O)O)O[C@@H]2OC3(C)CC[C@H]4[C@H](C)CC[C@@H]1[C@@]24OO3,-15,.,.
CC(=Nc1ccccc1)Nc1ccccc1,2,25,.
CCN(CC)C(=O)Cn1c(=O)n(-c2ccccc2)c(=O)c2c3c(sc21)CCC3,-8,.,.
N#Cc1c(N)sc(=S)c2c1CCCC2,0,67*,-6
COc1ccccc1NC(=O)C1=C(C)NC(SCC(=O)c2ccc(C)cc2)=C(C#N)C1c1ccco1 (centres undefined),.,59*,39
SMILES,RmlC RmlD mix,HIV RNase H inh-1,HIV RNase H inh-2
CCN(CC)S(=O)(=O)c1cccc2c(N(C)C)cccc12,-12,-36,.
CCc1ccccc1N1CSC2=C(C#N)C(c3cc(OC)c(OC)cc3OC)CC(=O)N2C1 (centres undefined),11,79*,63*
COC(=O)c1sc2ccccc2c1C(=O)OC,6,-27,.
Cc1ccc(-c2csc3nnc(SCC(=O)Nc4cccc(C)n4)n23)cc1,.,2,.
COc1ccc(C2C(C#N)=C(N)SC(N)=C2C#N)cc1OC,10,30,.
Fc1ccc(-c2nnc3sc(C4COc5ccccc5O4)nn23)cc1 (centres undefined),-28,-15,.
C[C@@H]1CC[C@]2(O[C@H](CCO)C[C@H](O)[C@H]2O)O1,2,.,.
CCC(c1nnc(SCC(=O)NC23CC4CC(CC(C4)C2)C3)o1)N(C)C (centres undefined),-5,.,.
CCOC(=O)c1c(NC(=O)c2cc(C3CC3)on2)sc2c1CCCC2,.,84*,94*
Cc1ccc(-c2ccc(CCC(=O)O)o2)cc1,7,.,.
O=C(CCN1CCc2ccccc2CC1)c1ccc2c(c1)OCCO2,-6,36,.
CCOC(=O)CSC1=C(C#N)C(c2ccccc2F)C(C(C)=O)=C(C)N1 (centres undefined),7,1,.
COc1ccc(OCc2nn3c(Cn4cnc5ccccc54)nnc3s2)cc1,12,-24,.
Fc1ccc(-n2nnc(-c3ncc[nH]3)n2)cc1,-5,.,.
CCOC(=O)N1CCN(C(=O)c2ccc3nc4ccsc4c(=O)n3c2)CC1,.,-9,.
O=C(/N=C1\NC(=O)C(F)(C(F)(F)F)S1)NC1CCCCC1 (centres undefined),-14,87*,30

# Assay outcomes (PubChem BioAssay)
